Data on 14 compounds can be found in PubChem BioAssay.

SMILES strings stand for the structures. Some of the results follow. The source made the active and inactive calls.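 How the source made its calls, unless noted: active means inhibition reaching about 45% at 4 µM in either replicate (limit read from the data); inactive means the rest.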

Test [1] in a line: lowers stimulated NF-kB luciferase signal in Jurkat – cell-based, luminescence, single concentration, T-cell NF-kB inhibitor project, confirmation (AID 435020).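 Further: plate controls were PMA/ionomycin stimulated DMSO wells for no effect and unstimulated DMSO wells for full effect.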 The note with it: PMA/ionomycin-induced, 16 h, at 4 µM, stronger effect = higher value.
For test [2], the target named is Sentrin-specific protease 8 (Homo sapiens) (UniProt Q96LD8). Kind of test: human SENP8 peptidase blockers, hit retest – biochemical, luminescence, single concentration, confirmation (AID 488912;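 active means mean inhibition across replicates above about 50%, limit read from the data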). The note with it: Recombinant SENP8, Z-RLRGG-aminoluciferin luminescence, 60 min; at 12.5 µM; stronger effect = higher value.
The target in test [3] is Sentrin-specific protease 6 (Homo sapiens) (UniProt Q9GZR1). Briefly: inhibition of human SENP6 catalytic domain – biochemical, luminescence, single concentration, confirmation (AID 488915;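 active means mean inhibition above about 50% in the one-dose retest, limit read from the data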). Conditions: recombinant SENP6, Z-RLRGG-aminoluciferin luminescence; at 12.5 µM; stronger effect = higher value.
Test [4] concerns the target Sentrin-specific protease 7 (Homo sapiens) (UniProt Q9BQF6). Kind of test: human SENP7 peptidase blockers, hit retest – biochemical, luminescence, single concentration, confirmation (AID 488917;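 active means mean inhibition above about 50% in the one-dose retest, limit read from the data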). Conditions: recombinant SENP7, Z-RLRGG-aminoluciferin luminescence, 40 min; at 12.5 µM; stronger effect = higher value.
For another test, the target named is Caspase-3 (Homo sapiens) (UniProt P42574). Briefly: human caspase-3 activity blockade, out-of-family – biochemical, single concentration, selectivity assay for SENP inhibitor project, confirmation (AID 488918;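 active means mean inhibition above about 50%, limit read from the data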;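 further: plate controls were enzyme with DMSO for no effect and wells without caspase-3 for full effect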). The note with it: purified caspase-3, Z-DEVD-aminoluciferin luminescence, 60 min; at 12.5 µM; stronger effect = higher value.
Test [5] in a line: Ultra-Glo luciferase signal interference – biochemical, single concentration, SENP8 reaction pre-completed, artefact control for SENP inhibitor project, confirmation (AID 488919;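 active means mean inhibition above about 50% when retested at one dose, limit read from the data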;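 further: plate controls were DMSO wells with completed reaction for no effect and substrate without enzyme for full effect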). Conditions: Pre-incubated SENP8/Z-RLRGG-aminoluciferin, luciferase luminescence interference; at 12.5 µM; stronger effect = higher value.
Test [6] can be described thus: NF-kB reporter suppression in CF airway cells – cell-based, GFP fluorescence, single concentration, confirmation (AID 602472; in the data active means inhibition above about 40%;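 further: stimulus PAF is a Pseudomonas aeruginosa filtrate and not platelet activating factor; plate controls were DMSO wells with stimulus for no effect and unstimulated DMSO wells for full effect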). The note with it: KKLEB CF airway cells, PAF-induced NF-kB-GFP fluorescence, overnight; at 5 µM; stronger effect = higher value.
Test [7] in a line: NFkB reporter suppression in cystic fibrosis bronchial cells – cell-based, uHTS hits, panel, cytotoxicity readout, dose response (AID 624344). The note with it: CF bronchial epithelial cells, PAF-induced NFkB reporter inhibition, with PAF, run 1; at 79 µM (top of the series) unless noted.
Test in test [8]: as above
The note with it: CF bronchial epithelial cells, PAF-induced NFkB reporter inhibition, with PAF, run 2; at 79 µM (top of the series) unless noted.

For test [9], the target named is Carboxy-terminal domain RNA polymerase II polypeptide A small phosphatase 1 (Homo sapiens) (UniProt Q9GZU7). Kind of test: SCP1 melting temperature change from compounds – biophysical, differential scanning fluorimetry, orthogonal assay for Scp-1 inhibitor project, confirmation (AID 540329;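 active means substances whose mean melting-temperature shift, as a percentage of the reference inhibitor's shift, reaches about 5.3%, limit read from the data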;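 further: 0% = Tm of DMSO wells and 100% = Tm with sodium orthovanadate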). Conditions: Recombinant SCP1, Sypro Orange thermal shift Tm; at 40 µM; stronger effect = higher value.

The nature of test [10]: Brca1-Bard1 BiLC signal decrease – luminescence, single concentration, counter-screen for Mdm2/MdmX interaction inhibitor project, confirmation (AID 504668; call rule not given here). The note with it: Brca1/Bard1 bimolecular luciferase complementation counterscreen, at 8 µM, stronger effect = higher value.
Test [11] in a line: inhibition of PEG-3 promoter luciferase signal – cell-based, HeLa, luciferase reporter, single concentration, confirmation (AID 602417;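 active means at 20 µM dose, 40% or more inhibition averaged across four replicates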). The note with it: HeLa PEG-Prom luciferase reporter, luminescence, overnight; at 20 µM; stronger effect = higher value.
Test [12] is described as follows: HIF-2a driven luciferase blockers, single dose – luminescence, 786-0 RCC cells, confirmation (AID 651580;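 active means mean inhibition across four replicates of at least 40 percent at the single tested concentration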). The note with it: HIF-2a luciferase reporter luminescence, overnight, at 18.8 µM, stronger effect = higher value.
A short description of test [13]: HIF-1a luciferase reporter signal reduction – MiaPaCa-2 cells, single concentration, counter-screen for HIF-2a inhibitor project, confirmation (AID 651589;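 active means mean inhibition of the reporter signal across four replicates at the single tested dose of 50% or more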). Conditions: MiaPaCa-2 HIF-1a luciferase reporter, desferoxamine, overnight; at 18.8 µM; stronger effect = higher value. For orientation: Reporter assays use an easily measured gene product as a stand-in for the process of interest.

The target of test [14] is PEG-3 (UniProt Q6IN02). Briefly: inhibition of PEG-3 promoter-driven reporter – cell-based, HeLa, luciferase, CREF/GAPDH counter-screen panel, dose response (AID 624167). The note with it: CREF/GAPDH counter-screens; HeLa PEG-Prom luciferase reporter, overnight, run 1, dose range 1, at 100 µM (top of the series) unless noted. Background: The purpose of a counterscreen is to sort out artefacts and off-target activity.

The target in test [15] is PEG-3 (UniProt Q6IN02). The test is described as above. The note with it: CREF/GAPDH counter-screens; HeLa PEG-Prom luciferase reporter, overnight, run 2, dose range 1, at 100 µM (top of the series) unless noted.
For test [16], the system named is Rat fibroblasts (CREF). The test is described as above. The note with it: CREF/GAPDH counter-screens; run 1, dose range 1, at 100 µM (top of the series).
In test [17] the test system is Rat fibroblasts (CREF). The description is as above. Conditions: CREF/GAPDH counter-screens; run 2, dose range 1, at 100 µM (top of the series).
Test [18] in a line: PERK-eIF2a-CHOP pathway stimulators, retested – cell-based, CHO-CHOP luciferase reporter, single concentration, confirmation (AID 463112; in the data active means activation above about 33%;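 further: 0% = DMSO wells and 100% = tunicamycin 10 µg/mL wells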). The note with it: CHO-CHOP cells, CHOP-luciferase reporter luminescence; at 10 µM; stronger effect = higher value; percent of tunicamycin response, DMSO as zero.
Test [19] has as its target Tumor necrosis factor receptor superfamily member 10B (Homo sapiens) (UniProt O14763). Briefly: viability loss of caspase-8 NB7 cells with TRAIL – with/without TRAIL, luminescence panel, confirmation (AID 651596; in the data active means activity above about 50%). The note with it: NB7 neuroblastoma + caspase-8, TRAIL sensitization, NB7 Caspase-8, with TRAIL, mean of runs, at 10 µM, stronger effect = higher value.
Test in test [20]: as above
The note with it: NB7 neuroblastoma + caspase-8, without TRAIL, NB7 Caspase-8, without TRAIL, mean of runs, at 10 µM.

Test [21] deals with Protein Mdm4 (Homo sapiens) + E3 ubiquitin-protein ligase Mdm2 (Homo sapiens) (UniProt O15151+Q00987). Briefly: human Mdm2/MdmX binding disruption – cell-based, luminescence, single concentration, set 2, confirmation (AID 504601;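 active means mean inhibition of the luminescence signal across two replicates at or above 26 percent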). The note with it: SaOS-2 split-luciferase Mdm2/MdmX complementation, at 8 µM, stronger effect = higher value.
Test [22] in a line: apoptosome-driven caspase-3 activation blockers – biochemical, fluorescence, DEVD-Rh110, 20 µM, confirmation (AID 504614;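 active means mean inhibition of at least 40% at 20 µM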;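 further: plate controls were DMSO wells for no effect and DEVD-CHO caspase inhibitor control wells for full effect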). Conditions: reconstituted apoptosome, caspase-3 DEVD-Rh110 fluorescence; at 20 µM; stronger effect = higher value.
Test [23] is described as follows: detection-step artefacts after completed caspase reaction – biochemical, fluorescence, Rh110, 20 µM, artefact control for Apaf-1 inhibitor project, confirmation (AID 504615;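 active means signal rise of 40% or more at 20 µM, treated as a fluorescence artifact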). Conditions: quenched caspase reaction, at 20 µM, stronger effect = higher value.
The target in test [24] is COP9 signalosome complex subunit 5 (Homo sapiens) (UniProt Q92905). Briefly: blockers of CSN-driven cullin deneddylation – biochemical, fluorescence polarization, single concentration, SCF-Nedd8OG substrate, confirmation (AID 720654; in the data active means inhibition above about 50%;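 further: 0% = DMSO with enzyme and 100% = no enzyme wells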). Conditions: Csn5 deneddylation of SCF-Nedd8OG, 90 min, at 16.6 µM, stronger effect = higher value. A general note: Fluorescence polarisation rises when a labelled molecule tumbles more slowly, as on binding a larger partner.

Test [25] deals with 72 kDa type IV collagenase (Homo sapiens) (UniProt P08253). Kind of test: human MMP-2 inhibitors, single-point check – biochemical, fluorescence, single concentration, counter-screen for CSN deneddylation inhibitor project, confirmation (AID 720655;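 active means corrected plate-normalized z-score of 5 or more, or -5 or less, or inhibition of 15% or more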;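 further: plate controls were DMSO wells with enzyme for no effect and buffer wells lacking MMP-2 for full effect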). Conditions: recombinant MMP-2, FRET substrate fluorescence, 60 min; at 16.6 µM.
A further test concerns the target Prothrombin (Bos taurus) (UniProt P00735). Briefly: thrombin cleavage blockers, FP readout – biochemical, fluorescence polarization, single concentration, counter-screen for CSN deneddylation inhibitor project, confirmation (AID 720656;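 active means inhibition at or above a set limit, with a fluorescence interference ratio between 0.5 and a set maximum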). Conditions: bovine thrombin cleavage of Ub4-pepOG, at 16.6 µM, stronger effect = higher value.

Sequence of Sentrin-specific protease 6 (Homo sapiens) (Q9GZR1 628-1112 limits assumed): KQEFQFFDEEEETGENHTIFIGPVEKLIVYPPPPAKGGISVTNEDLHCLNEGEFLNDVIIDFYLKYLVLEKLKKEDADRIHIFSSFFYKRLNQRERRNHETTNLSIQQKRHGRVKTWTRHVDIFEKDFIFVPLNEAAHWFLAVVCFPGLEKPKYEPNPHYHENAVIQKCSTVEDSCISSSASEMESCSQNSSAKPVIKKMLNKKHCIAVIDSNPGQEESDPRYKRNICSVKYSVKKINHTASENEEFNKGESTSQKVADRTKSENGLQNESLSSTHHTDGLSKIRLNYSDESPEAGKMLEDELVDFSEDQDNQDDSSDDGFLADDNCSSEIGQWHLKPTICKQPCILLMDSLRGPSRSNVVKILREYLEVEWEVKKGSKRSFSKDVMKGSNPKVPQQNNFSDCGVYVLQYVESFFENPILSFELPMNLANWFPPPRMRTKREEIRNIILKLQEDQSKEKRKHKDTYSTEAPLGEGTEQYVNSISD
Sequence of Sentrin-specific protease 7 (Homo sapiens) (Q9BQF6 706-1050 limits assumed): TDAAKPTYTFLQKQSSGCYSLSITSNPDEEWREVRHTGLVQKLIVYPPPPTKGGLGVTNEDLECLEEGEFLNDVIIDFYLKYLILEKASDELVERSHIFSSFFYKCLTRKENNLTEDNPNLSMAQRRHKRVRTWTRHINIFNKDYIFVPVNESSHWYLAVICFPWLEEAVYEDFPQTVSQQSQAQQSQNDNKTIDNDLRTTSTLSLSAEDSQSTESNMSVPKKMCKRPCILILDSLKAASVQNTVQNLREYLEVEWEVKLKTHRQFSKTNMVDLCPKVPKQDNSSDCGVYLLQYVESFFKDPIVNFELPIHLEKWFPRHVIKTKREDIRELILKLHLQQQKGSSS
Sequence of Tumor necrosis factor receptor superfamily member 10B (Homo sapiens) (O14763 whole entry, looked up): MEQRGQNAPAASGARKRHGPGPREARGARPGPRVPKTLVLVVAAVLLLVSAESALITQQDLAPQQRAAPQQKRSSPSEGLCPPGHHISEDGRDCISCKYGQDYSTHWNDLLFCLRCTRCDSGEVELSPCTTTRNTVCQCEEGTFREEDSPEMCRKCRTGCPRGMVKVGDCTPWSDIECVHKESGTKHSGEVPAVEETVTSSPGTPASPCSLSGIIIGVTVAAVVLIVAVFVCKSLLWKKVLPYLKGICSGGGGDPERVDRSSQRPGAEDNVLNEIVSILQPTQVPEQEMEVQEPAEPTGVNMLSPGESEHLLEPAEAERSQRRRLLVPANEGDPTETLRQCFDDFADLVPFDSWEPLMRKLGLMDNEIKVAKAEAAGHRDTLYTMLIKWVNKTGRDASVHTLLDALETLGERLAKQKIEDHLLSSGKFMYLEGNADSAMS
Sequence of Caspase-3 (Homo sapiens) (P42574 28-227 limits assumed): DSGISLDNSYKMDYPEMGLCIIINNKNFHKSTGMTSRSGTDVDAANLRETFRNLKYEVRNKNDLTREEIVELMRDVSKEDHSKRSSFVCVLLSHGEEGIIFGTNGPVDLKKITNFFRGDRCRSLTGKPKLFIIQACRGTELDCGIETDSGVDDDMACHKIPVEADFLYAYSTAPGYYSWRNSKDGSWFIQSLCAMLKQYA
Sequence of Sentrin-specific protease 8 (Homo sapiens) (Q96LD8 whole entry, looked up, the tested form may be a part): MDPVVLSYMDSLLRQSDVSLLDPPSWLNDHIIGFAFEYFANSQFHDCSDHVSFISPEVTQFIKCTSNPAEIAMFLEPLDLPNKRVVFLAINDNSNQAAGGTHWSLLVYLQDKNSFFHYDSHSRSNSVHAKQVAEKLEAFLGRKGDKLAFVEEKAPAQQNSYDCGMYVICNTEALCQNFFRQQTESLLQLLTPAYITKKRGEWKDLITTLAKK
Sequence of PEG-3 (Q6IN02 whole entry, looked up): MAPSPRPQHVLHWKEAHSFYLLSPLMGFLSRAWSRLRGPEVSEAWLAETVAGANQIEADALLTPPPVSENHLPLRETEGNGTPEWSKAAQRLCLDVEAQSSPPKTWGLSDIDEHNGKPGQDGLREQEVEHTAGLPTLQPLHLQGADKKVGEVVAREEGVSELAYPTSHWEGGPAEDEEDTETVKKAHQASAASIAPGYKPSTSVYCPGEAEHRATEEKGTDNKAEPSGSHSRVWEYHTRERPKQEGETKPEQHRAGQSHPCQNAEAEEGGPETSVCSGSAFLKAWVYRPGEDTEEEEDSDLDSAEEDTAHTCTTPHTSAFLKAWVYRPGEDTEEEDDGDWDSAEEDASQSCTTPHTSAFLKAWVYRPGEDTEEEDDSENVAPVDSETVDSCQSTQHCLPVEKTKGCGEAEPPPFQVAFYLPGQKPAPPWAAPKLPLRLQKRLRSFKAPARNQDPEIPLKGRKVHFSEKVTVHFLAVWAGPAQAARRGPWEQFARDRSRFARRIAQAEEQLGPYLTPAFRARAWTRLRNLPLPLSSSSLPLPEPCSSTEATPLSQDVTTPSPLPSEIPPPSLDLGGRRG
Sequence of Prothrombin (Bos taurus) (P00735 whole entry, looked up): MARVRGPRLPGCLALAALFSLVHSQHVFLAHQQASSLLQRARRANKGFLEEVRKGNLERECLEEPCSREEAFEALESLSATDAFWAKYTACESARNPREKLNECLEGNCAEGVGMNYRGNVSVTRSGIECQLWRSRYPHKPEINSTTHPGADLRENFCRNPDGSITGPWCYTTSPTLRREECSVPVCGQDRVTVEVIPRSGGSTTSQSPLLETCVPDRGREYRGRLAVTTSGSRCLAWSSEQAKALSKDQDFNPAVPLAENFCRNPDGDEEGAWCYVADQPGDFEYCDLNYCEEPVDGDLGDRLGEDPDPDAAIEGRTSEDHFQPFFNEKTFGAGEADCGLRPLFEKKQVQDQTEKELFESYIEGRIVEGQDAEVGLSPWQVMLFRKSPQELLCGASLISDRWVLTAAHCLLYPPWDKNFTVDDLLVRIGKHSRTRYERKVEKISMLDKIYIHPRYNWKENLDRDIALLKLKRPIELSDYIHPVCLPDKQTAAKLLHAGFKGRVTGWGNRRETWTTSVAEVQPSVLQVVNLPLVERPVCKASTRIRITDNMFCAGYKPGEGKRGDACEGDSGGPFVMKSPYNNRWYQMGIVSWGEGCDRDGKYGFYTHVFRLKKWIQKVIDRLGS
Sequence of Protein Mdm4 (Homo sapiens) + E3 ubiquitin-protein ligase Mdm2 (Homo sapiens) (O15151 whole entry, looked up): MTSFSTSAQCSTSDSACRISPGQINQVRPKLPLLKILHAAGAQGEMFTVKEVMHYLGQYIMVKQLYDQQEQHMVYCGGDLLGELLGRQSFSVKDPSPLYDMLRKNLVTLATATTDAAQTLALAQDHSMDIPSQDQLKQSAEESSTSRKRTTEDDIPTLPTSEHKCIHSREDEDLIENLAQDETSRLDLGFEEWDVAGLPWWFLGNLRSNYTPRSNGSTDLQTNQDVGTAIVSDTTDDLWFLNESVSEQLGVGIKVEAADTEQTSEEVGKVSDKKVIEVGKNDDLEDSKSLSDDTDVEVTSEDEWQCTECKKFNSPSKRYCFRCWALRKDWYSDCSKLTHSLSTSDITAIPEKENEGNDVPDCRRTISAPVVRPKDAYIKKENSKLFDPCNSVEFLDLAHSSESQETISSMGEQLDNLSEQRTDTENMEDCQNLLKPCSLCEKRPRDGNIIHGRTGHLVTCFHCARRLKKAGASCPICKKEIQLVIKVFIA
Sequence of Protein Mdm4 (Homo sapiens) + E3 ubiquitin-protein ligase Mdm2 (Homo sapiens) (Q00987 whole entry, looked up): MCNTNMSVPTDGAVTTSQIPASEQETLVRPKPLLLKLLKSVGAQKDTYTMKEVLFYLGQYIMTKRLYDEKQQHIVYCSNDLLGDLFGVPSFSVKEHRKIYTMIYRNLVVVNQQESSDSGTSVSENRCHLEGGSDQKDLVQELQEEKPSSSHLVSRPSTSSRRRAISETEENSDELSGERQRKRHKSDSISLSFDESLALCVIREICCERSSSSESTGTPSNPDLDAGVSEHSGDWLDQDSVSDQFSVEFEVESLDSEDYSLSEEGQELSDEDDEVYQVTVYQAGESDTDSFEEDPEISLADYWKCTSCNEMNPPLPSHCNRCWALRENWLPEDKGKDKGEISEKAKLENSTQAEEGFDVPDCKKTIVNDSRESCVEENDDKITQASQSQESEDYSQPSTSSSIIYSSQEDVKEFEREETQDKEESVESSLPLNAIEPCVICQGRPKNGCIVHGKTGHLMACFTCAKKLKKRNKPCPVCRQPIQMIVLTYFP
Sequence of Carboxy-terminal domain RNA polymerase II polypeptide A small phosphatase 1 (Homo sapiens) (Q9GZU7 76-261 limits assumed): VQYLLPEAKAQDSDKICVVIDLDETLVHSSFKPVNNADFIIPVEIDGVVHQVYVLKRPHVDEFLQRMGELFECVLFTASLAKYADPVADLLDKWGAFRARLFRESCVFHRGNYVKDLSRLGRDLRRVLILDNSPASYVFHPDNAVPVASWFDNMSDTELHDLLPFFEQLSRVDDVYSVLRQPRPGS
Sequence of COP9 signalosome complex subunit 5 (Homo sapiens) (Q92905 whole entry, looked up, one chain of several): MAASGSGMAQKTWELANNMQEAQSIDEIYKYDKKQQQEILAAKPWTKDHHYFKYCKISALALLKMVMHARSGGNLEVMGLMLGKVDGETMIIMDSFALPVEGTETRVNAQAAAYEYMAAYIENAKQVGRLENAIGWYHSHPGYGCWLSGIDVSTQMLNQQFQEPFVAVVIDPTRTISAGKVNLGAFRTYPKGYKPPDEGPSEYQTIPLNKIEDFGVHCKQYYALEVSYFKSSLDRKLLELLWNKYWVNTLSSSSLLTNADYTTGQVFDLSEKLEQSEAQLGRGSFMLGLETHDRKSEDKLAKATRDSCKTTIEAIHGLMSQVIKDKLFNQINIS

In the case of `Cn1c(-c2ccc(C(=O)c3ccccc3)s2)nc2ccccc21`, the inhibition (usually the relative decrease from the control value, in per cent) was -108% (inactive) in [1]; 0% (inactive) in [2]; 11.3% (inactive) in [3]; 17.8% (inactive) in test [4]; 23% (inactive) with Caspase-3 (Homo sapiens); 8.8% (inactive) in [5].

On to `CCC(=O)Nc1ccc2nn(-c3ccc(F)cc3)nc2c1`, for which the inhibition is -119% (inactive) in test [1]; 18.1% (inactive) in [2]; 38.2% (inactive) in [3]; 46.4% (inactive) in [4]; 32.5% (inactive) in the test with Caspase-3 (Homo sapiens); 3.4% (inactive) in test [5].

On to `COc1ccc(C2=Nn3c(nnc3-c3ccccc3OC)SC2)cc1OC1CCCC1`, for which the inhibition in [1] is 58% (active); in [6] it was 98.4% (active); in test [7], 98.7%; in test [8] it was 118% [at 39.5 µM].

With `Cc1cc(C(=O)OCC(=O)NCc2ccco2)c(C)n1-c1ccccc1`, the inhibition in test [1] is 6.4% (inactive). The thermal shift relative to vanadate control in [9] is -3.06% (inactive).

Turning to `COc1ccc(Nc2ncnc3ccc(Br)cc23)c(OC)c1`, the inhibition in test [1] was 88.2% (active); in test [10], 24.3% (active); in test [11] it was 87.9% (active); in test [12] it was 91.3% (active); in test [13], 102% (active); with PEG-3 [14] it was 88.3%. The inhibition with PEG-3 [15] came out at 91.8%; with Rat fibroblasts (CREF) [16] it was 44.4%; in the test with Rat fibroblasts (CREF) [17], 38.7%.

As for `Cc1cccc(Nc2nc3c(S(=O)(=O)c4ccccc4)nnn3c3ccccc23)c1C`, the activation in test [18] is 128% (active).

`CCCOC1CCCN(Cc2cn(C)nc2-c2ccccc2F)C1` (stereo not given): the activation in [18] is -0.8% (inactive).

As for `O=C(Nc1nc2ccccc2s1)c1ccc2c(c1)OCO2`, the inhibition in [1] was -106% (inactive); in [2] it was 66% (active); in test [3], 95.1% (active); in [4], 97.4% (active); in the test with Caspase-3 (Homo sapiens) it was 84.8% (active); in test [5], 18.6% (inactive). The activity was 78.8% in test [19] and 76.8% in [20].

Regarding `NC(N)=N/N=C/c1ccc(OCc2ccc(Cl)cc2Cl)cc1`, the inhibition in test [1] was -12.9% (inactive); in test [21], 102% (active); in test [22] it was 35.8% (inactive). In [23], the activation (fluorescence interference) is -0.23% (inactive). Moreover, the activity worked out at 58.8% in test [19] and 95.5% in test [20].

In the case of `Clc1cccc(Cl)c1OCCOCCNCc1ccccc1`, the inhibition in test [1] is 86.6% (active); in [10] it was 33% (active).

With `c1ccc2[nH]c(-c3nc4ccccc4[nH]3)nc2c1`, the inhibition in test [1] was -90% (inactive); in test [2], -14.2% (inactive); in [3], 42.7% (inactive); in test [4], 77.8% (active); with Caspase-3 (Homo sapiens) it was 77.3% (active); in [5] it was 50.8% (active). The activity in [19] was 80.2%; in test [20], 77.8%.

Turning to `COc1cccc(/C=N/NC(=O)c2[nH]nc3c2CCc2ccccc2-3)c1O`, the inhibition in test [1] is 39.9% (inactive); in [10] it was 27% (active); in test [24], 20.6% (inactive); in test [25], 34.7% (active); with Prothrombin (Bos taurus) it was 30.2% (active).

As to `Cc1ccc(Cc2cnc(NC(=O)/C(C#N)=C/c3ccc(-c4cccc([N+](=O)[O-])c4)o3)s2)cc1`, the activation in test [18] was 61.4% (active).

As to `CCOC(=O)c1cnc(Nc2nc3ccccc3o2)nc1CSC(=S)N1CCCCC1`, the activation in test [18] is 92.7% (active).
